# Records with an inconclusive call do not appear. Entries that show only a call come without a potency. A structure can be active in one record and inactive in another. Values without a mark were called inactive. Activity calls are given as the source filed them. Unless noted, calls come from the whole dose curve; as a rule, active = well fitted curve in the direction sought with a large enough effect in the repeat runs; inconclusive = weak or mixed curves; inactive = no such curve, though single readings can be large; an effect the other way counts as inactive or inconclusive.
# Columns and labels:
# [1] = qHTS assay to identify small molecule antagonists of the thyroid receptor (TR) signaling pathway - cell viability counter screen (AID 743064); note: nearly all actives have a fitted effect of over 50% in size
# Summary of the method: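 In-well cytotoxicity read by CellTiter-Fluor (30 min, 37 C) following 23.5 h exposure of GH3 cells bearing a TRE-luciferase sensor. Compounds were added alongside 1 nM (final) T3 to drive TR transactivation.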
# [2] = qHTS assay to identify small molecule antagonists of the thyroid receptor (TR) signaling pathway (AID 743065); note: nearly all actives have a fitted effect of over 55% in size
# Summary of the method: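 Antagonism measured as loss of luciferase signal in GH3 cells stably carrying a TRE-luciferase reporter, co-treated with compound and T3 (1 nM final) for 23.5 h at 37 C. Viability was read in the same well by CellTiter-Fluor.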
# [3] = test system: thyroid hormone receptor (rat, GH3 cells); test: qHTS assay to identify small molecule agonists of the thyroid receptor (TR) signaling pathway (AID 743066; calls by dose curve)
# [4] = qHTS assay to identify small molecule antagonists of the estrogen receptor alpha (ER-alpha) signaling pathway - cell viability counter screen (AID 743074; calls by dose curve; note: nearly all actives have a fitted effect of over 45% in size)
# [5] = qHTS assay to identify small molecule antagonists of the estrogen receptor alpha (ER-alpha) signaling pathway using the BG1 cell line - cell viability counter screen (AID 743081);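 note: compound given together with 17beta-estradiol as the ER stimulus; nearly all actives have a fitted effect of over 45% in size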
# [6] = qHTS assay to identify small molecule that activate the aryl hydrocarbon receptor (AhR) signaling pathway - cell viability counter screen (AID 743086);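 note: HepG2 liver cells carrying the AhR DRE luciferase reporter; nearly all actives have a fitted effect of over 45% in size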
# Summary of the method: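 Cytotoxicity counter screen: CellTiter-Fluor signal (30 min, 37 C) in 4000 HepG2 cells/well carrying the DRE-luciferase reporter, following 24 h compound exposure at 37 C.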
# [7] = qHTS assay to identify small molecule antagonists of the peroxisome proliferator-activated receptor gamma (PPARg) signaling pathway - cell viability counter screen (AID 743194); settings: Potency: co-treated with 50 nM rosiglitazone unless noted; note: nearly all actives have a fitted effect of over 55% in size
# Summary of the method: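 Viability was measured as CellTiter-Glo luminescence in GeneBLAzer PPARg UAS-bla HEK293H cells. These cells had been exposed 17 h at 37 C to compounds together with rosiglitazone at 50 nM final, with the beta-lactamase readout taken in the same wells.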
# [8] = qHTS assay for small molecule agonists of the antioxidant response element (ARE) signaling pathway - cell viability counter screen (AID 743203; calls by dose curve; note: nearly all actives have a fitted effect of over 55% in size)
# Summary of the method: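 Cytotoxicity was tested in parallel with the ARE reporter screen. ARE-bla HepG2 cells were exposed to compounds for 16 hrs, and viability was taken from CellTiter-Glo luminescence.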
# [9] = qHTS assay for small molecule activators of the heat shock response signaling pathway - cell viability counter screen (AID 743209); note: nearly all actives have a fitted effect of over 50% in size
# Summary of the method: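 Cytotoxicity counter screen run in parallel with the HSE beta-lactamase reporter, using the same wells. HeLa HSE-bla cells received compound for 5 h at 37 C; ATP-based CellTiter-Glo luminescence was measured after 30 min at room temperature.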
# [10] = biological target: Estrogen receptor (Homo sapiens) (UniProt P03372); test: qHTS assay to identify small molecule antagonists of the estrogen receptor alpha (ER-alpha) signaling pathway (AID 743069; active = well fitted curve in the direction sought with a large enough effect in the signal ratio in the repeat runs, not every such curve was filed as active; the % refers to the signal ratio)
# Estrogen receptor (Homo sapiens), sequence (P03372 whole entry, looked up): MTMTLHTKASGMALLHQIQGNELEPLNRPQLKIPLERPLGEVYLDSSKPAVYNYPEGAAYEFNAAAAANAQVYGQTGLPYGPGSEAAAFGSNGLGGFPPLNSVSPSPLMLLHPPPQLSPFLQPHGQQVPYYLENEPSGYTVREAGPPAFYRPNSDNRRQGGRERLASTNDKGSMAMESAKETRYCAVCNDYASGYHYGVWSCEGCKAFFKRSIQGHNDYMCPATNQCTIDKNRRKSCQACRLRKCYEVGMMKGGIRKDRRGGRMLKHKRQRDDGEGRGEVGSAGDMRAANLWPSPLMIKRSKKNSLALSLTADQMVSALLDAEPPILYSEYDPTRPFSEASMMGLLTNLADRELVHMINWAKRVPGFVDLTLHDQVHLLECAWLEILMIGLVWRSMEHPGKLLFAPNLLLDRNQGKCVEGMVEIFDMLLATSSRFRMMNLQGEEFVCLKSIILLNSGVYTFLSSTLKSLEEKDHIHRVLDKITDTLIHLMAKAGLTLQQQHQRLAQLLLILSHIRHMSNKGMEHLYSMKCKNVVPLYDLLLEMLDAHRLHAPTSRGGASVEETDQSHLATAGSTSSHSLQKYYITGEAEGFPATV
# Summary of the method: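 Fluorescence intensity from a beta-lactamase FRET substrate served as the read-out. Cells: HEK293 with stably integrated ER-alpha-UAS-bla reporter. Agonist 17beta-estradiol was co-added with compounds; incubation 18 hr at 37C, substrate 2 hr at room temperature.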
# [11] = biological target: Estrogen receptor (Homo sapiens) (UniProt P03372); test: qHTS assay to identify small molecule agonists of the estrogen receptor alpha (ER-alpha) signaling pathway (AID 743075; calls by dose curve)
# [12] = biological target: Estrogen receptor (Homo sapiens) (UniProt P03372); test: qHTS assay to identify small molecule agonists of the estrogen receptor alpha (ER-alpha) signaling pathway using the BG1 cell line (AID 743079); settings: BG1Luc4E2 cells, ERE-luciferase agonist, 22 h; activation: at 70.3 µM (top of the series) unless noted; note: nearly all actives have a fitted effect of over 20% in size
# [13] = qHTS assay to identify small molecule antagonists of the estrogen receptor alpha (ER-alpha) signaling pathway using the BG1 cell line (AID 743080; calls by dose curve;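 note: BG1 cells stimulated with 17beta-estradiol alongside compound; nearly all actives have a fitted effect of over 25% in size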)
# Summary of the method: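 Luminescence from a 4×ERE-luciferase reporter in BG1-Luc-4E2 cells served as read-out. Cells, pre-cultured 5 days in stripped-serum phenol-red-free medium, were exposed to compound with 17beta-estradiol co-stimulation for 21.5 h at 37 C.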
# Aromatase (Homo sapiens) = Aromatase (Homo sapiens) (UniProt P11511); test: qHTS assay to identify aromatase inhibitors (AID 743083); note: nearly all actives have a fitted effect of over 55% in size
# Aromatase (Homo sapiens), sequence (P11511 whole entry, looked up): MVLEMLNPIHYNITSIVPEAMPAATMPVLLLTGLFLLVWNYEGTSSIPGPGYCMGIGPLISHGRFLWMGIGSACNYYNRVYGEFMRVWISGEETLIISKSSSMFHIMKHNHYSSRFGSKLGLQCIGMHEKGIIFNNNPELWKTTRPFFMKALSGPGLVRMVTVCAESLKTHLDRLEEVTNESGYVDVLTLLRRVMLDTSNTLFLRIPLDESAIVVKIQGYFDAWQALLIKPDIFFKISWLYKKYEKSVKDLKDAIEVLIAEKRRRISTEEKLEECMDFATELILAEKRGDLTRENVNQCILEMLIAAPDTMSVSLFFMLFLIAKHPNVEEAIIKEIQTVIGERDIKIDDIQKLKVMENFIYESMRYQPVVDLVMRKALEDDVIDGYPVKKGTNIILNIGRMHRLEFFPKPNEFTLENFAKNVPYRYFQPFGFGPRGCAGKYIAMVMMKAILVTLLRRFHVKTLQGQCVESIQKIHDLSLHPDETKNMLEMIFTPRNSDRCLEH
# [14] = qHTS assay to identify aromatase inhibitors - cell viability counter screen (AID 743084)
# [15] = biological target: Aryl hydrocarbon receptor (Homo sapiens) (UniProt P35869); test: qHTS assay to identify small molecule that activate the aryl hydrocarbon receptor (AhR) signaling pathway (AID 743085);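 note: HG2L7.5c1 human HepG2 liver cells with stably integrated DRE-driven firefly reporter; nearly all actives have a fitted effect of over 15% in size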
# Aryl hydrocarbon receptor (Homo sapiens), sequence (P35869 whole entry, looked up): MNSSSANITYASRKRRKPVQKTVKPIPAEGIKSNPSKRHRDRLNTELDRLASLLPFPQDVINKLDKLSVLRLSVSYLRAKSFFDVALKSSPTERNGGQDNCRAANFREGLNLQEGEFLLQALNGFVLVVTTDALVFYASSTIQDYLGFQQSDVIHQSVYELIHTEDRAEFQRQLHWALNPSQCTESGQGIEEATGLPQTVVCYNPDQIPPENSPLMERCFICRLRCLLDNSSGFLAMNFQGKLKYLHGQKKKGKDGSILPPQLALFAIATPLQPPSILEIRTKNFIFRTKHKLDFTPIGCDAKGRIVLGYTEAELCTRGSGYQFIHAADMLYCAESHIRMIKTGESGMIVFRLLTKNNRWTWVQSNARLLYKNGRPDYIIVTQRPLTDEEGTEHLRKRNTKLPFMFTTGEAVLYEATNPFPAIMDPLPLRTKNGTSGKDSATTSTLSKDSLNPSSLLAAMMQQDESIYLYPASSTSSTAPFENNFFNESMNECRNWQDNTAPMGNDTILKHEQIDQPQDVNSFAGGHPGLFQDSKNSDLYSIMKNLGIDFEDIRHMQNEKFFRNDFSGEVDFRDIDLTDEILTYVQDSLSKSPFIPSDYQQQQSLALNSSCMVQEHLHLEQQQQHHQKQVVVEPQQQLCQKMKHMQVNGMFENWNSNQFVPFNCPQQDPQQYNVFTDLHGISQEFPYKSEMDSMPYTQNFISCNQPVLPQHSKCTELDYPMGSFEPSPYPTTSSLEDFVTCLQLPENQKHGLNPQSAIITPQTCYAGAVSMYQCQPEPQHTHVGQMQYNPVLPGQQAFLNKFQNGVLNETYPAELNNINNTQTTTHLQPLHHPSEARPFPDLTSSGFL
# Summary of the method: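 Luminescence (ONE-Glo) from a dioxin-responsive-element luciferase reporter in HG2L7.5c1 HepG2 cells after 24 hr compound exposure at 37C; viability measured by CellTiter-Fluor fluorescence beforehand.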
# [16] = biological target: Peroxisome proliferator-activated receptor gamma (Homo sapiens) (UniProt P37231); test: qHTS assay to identify small molecule agonists of the peroxisome proliferator-activated receptor gamma (PPARg) signaling pathway (AID 743094; active = well fitted activation curve with a large enough effect in the signal ratio in the repeat runs, not every such curve was filed as active; the % refers to the signal ratio; note: potency is the fitted concentration of half-maximal effect)
# Peroxisome proliferator-activated receptor gamma (Homo sapiens), sequence (P37231 whole entry, looked up): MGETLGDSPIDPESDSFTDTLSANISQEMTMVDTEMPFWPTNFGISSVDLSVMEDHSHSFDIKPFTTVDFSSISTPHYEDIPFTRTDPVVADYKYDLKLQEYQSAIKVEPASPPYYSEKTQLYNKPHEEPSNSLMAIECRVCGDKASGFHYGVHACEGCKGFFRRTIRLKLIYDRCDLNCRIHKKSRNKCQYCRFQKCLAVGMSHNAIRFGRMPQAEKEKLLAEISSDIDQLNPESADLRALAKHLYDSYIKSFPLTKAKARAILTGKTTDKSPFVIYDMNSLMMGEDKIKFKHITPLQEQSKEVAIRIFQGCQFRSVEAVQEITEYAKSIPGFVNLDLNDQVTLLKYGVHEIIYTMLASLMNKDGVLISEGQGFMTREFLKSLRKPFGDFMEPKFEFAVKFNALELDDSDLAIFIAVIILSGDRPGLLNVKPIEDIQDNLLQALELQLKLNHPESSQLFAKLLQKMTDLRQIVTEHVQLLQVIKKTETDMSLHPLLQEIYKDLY
# Summary of the method: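 Cells from the PPARg UAS-bla HEK293H line are plated and incubated 5 h at 37C. Compounds in DMSO are pinned in and left 17 h at 37C. LiveBLAzer B/G substrate is then added for 1 h at room temperature before fluorescence is measured.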
# [17] = biological target: Peroxisome proliferator-activated receptor gamma (Homo sapiens) (UniProt P37231); test: qHTS assay to identify small molecule antagonists of the peroxisome proliferator-activated receptor gamma (PPARg) signaling pathway (AID 743191; calls by dose curve; note: nearly all actives have a fitted effect of over 30% in size)
# Summary of the method: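 Beta-lactamase reporter under UAS control in HEK293H PPARg-bla cells; compound treatment 17 h at 37C. Read-out: fluorescence intensity after 1 h room-temperature incubation with LiveBLAzer B/G FRET substrate.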
# [18] = qHTS assay for small molecule agonists of the antioxidant response element (ARE) signaling pathway (AID 743202; active = well fitted activation curve with a large enough effect in the signal ratio in the repeat runs, not every such curve was filed as active; the % refers to the signal ratio)
# Summary of the method: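 Beta-lactamase reporter activity, read as fluorescence intensity, reflects ARE/Nrf2 pathway induction in HepG2 cells after 16 h compound exposure at 37 C; substrate loading was 2 h at room temperature.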
# [19] = qHTS assay for small molecule activators of the heat shock response signaling pathway (AID 743210; active = well fitted activation curve with a large enough effect in the signal ratio in the repeat runs, with a control signal flat, not every such curve was filed as active; the % refers to the signal ratio;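 note: HeLa cells with beta-lactamase reporter driven by heat shock elements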)
# Summary of the method: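 Fluorescence from a cleaved B/G FRET substrate (2.5 h, room temp) reports HSE-driven beta-lactamase in HeLa cells treated 5 h at 37 C with DMSO-dissolved compounds.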
smiles,measurement,setting,value
NCCNCCNCCN,Potency,[1],inactive
same,Potency,[2],inactive
same,Potency,[3],inactive
same,Potency,[4],inactive
same,Potency,[5],inactive
same,Potency,[6],inactive
same,Potency,[7],inactive
same,Potency,[8],inactive
same,Potency,[9],inactive
CCCCCCCCO,Potency,[1],inactive
same,Potency,[3],inactive
same,Potency,[10],inactive
same,Potency,[4],inactive
same,Potency,[11],inactive
same,Potency,[12],inactive
same,Potency,[13],inactive
same,Potency,[5],inactive
same,Potency,Aromatase (Homo sapiens),inactive
same,Potency,[14],inactive
same,Potency,[15],inactive
same,Potency,[6],inactive
same,Potency,[16],inactive
same,Potency,[17],inactive
same,Potency,[18],inactive
same,Potency,[9],inactive
same,Potency,[19],inactive
Brc1ccc(Oc2ccc(Br)cc2)cc1,Potency,[1],inactive
same,Potency,[2],inactive
same,Potency,[3],inactive
same,Potency,[4],inactive
same,Potency,[5],inactive
same,Potency,[6],inactive
same,Potency,[18],inactive
same,Potency,[8],inactive
same,Potency,[9],inactive
same,Potency,[19],inactive
CCCCCCCCCCCC(=O)N(C)CC(=O)O,"activity change, negative = cytotoxic",[1],15.6% [at 8.44 µM]
same,Potency,[3],inactive
same,"activity, negative = inhibition",[10],-5.64% [at 6.71 µM]
same,Potency,[4],inactive
same,Potency,[11],inactive
same,activation,[12],-3.44% [at 8.47 µM]
same,Potency,[13],inactive
same,Potency,[5],inactive
same,Potency,Aromatase (Homo sapiens),inactive
same,Potency,[14],inactive
same,Potency,[15],inactive
same,Potency,[6],inactive
same,Potency,[16],15 µM (active)
same,activation,[16],0.467% [at 7.08 µM]
same,"ratio activity, negative = inhibition",[17],4.34% [at 5.95 µM]
same,Potency,[7],inactive
same,Potency,[8],inactive
same,Potency,[9],inactive
same,Potency,[19],inactive
CCN(CC)CCNC(=O)c1ccc(N)cc1,Potency,[1],inactive
same,Potency,[2],inactive
same,Potency,[3],inactive
same,Potency,[4],inactive
same,Potency,[5],inactive
same,Potency,Aromatase (Homo sapiens),inactive
same,Potency,[14],inactive
same,Potency,[15],inactive
same,Potency,[6],inactive
same,Potency,[18],inactive
same,Potency,[8],inactive
same,Potency,[9],inactive
same,Potency,[19],inactive
CCOC(=O)CC(=O)OCC,Potency,[1],inactive
same,Potency,[2],inactive
same,Potency,[3],inactive
same,Potency,[5],inactive
same,Potency,[6],inactive
same,Potency,[18],inactive
same,Potency,[9],inactive
same,Potency,[19],inactive
Cc1cc(CC(=O)O)n(C)c1C(=O)c1ccc(Cl)cc1,Potency,[1],inactive
same,Potency,[2],inactive
same,Potency,[3],inactive
same,Potency,[4],inactive
same,Potency,[5],inactive
same,Potency,Aromatase (Homo sapiens),inactive
same,Potency,[14],inactive
same,Potency,[15],inactive
same,Potency,[6],inactive
same,Potency,[16],inactive
same,Potency,[17],inactive
same,Potency,[7],inactive
same,Potency,[9],inactive
same,Potency,[19],inactive
CC(=O)C(C)C,Potency,[1],inactive
same,Potency,[2],inactive
same,Potency,[3],inactive
same,Potency,[10],inactive
same,Potency,[4],inactive
same,Potency,[11],inactive
same,Potency,[12],inactive
same,Potency,[13],inactive
same,Potency,[5],inactive
same,Potency,Aromatase (Homo sapiens),inactive
same,Potency,[14],inactive
same,Potency,[15],inactive
same,Potency,[6],inactive
same,Potency,[16],inactive
same,Potency,[17],inactive
same,Potency,[7],inactive
same,Potency,[18],inactive
same,Potency,[8],inactive
same,Potency,[9],inactive
same,Potency,[19],inactive
CS(=O)(=O)c1ccc(Cl)cc1,Potency,[1],inactive
same,Potency,[2],inactive
same,Potency,[3],inactive
same,Potency,[4],inactive
same,Potency,[5],inactive
same,Potency,Aromatase (Homo sapiens),inactive
same,Potency,[14],inactive
same,Potency,[15],inactive
same,Potency,[6],inactive
same,Potency,[7],inactive
same,Potency,[8],inactive
same,Potency,[9],inactive
same,Potency,[19],inactive
O=C(O)Cc1c[nH]c2ccccc12,Potency,[1],inactive
same,Potency,[2],inactive
same,Potency,[3],inactive
same,Potency,[4],inactive
same,Potency,[5],inactive
same,Potency,[6],inactive
same,Potency,[9],inactive
same,Potency,[19],inactive
